A short description of assay [1]: AP1 Signaling Pathway (AID 357; active = well fitted curve in either direction with a large enough effect, not every such curve was filed as active;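 note: ME-180 reporter cells stimulated with EGF at its EC50 level; % is set by controls: 0 for no effect and ±100 for the full control effect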). The settings on record: ME-180 AP-1-bla reporter, EGF-induced, beta-lactamase ratio, 5 h; at 17.2 µM (top of the series). In a few lines:
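A ratiometric CCF4 readout (405 nm excitation; 460 and 530 nm emission) quantified AP-1-driven beta-lactamase in ME-180 cells after 5 h with compound and EC50 EGF; AC50 values were derived for activators and inhibitors.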

Assay [2] is described as follows: NFAT Signaling Pathway (AID 444; active = well fitted curve in either direction with a large enough effect, not every such curve was filed as active;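 note: carbachol stimulus at about its EC50 of 1 µM final; % is set by controls: 0 for no effect and ±100 for the full control effect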). The settings on record: Jurkat NFAT-bla M1, carbachol, beta-lactamase ratio, 5 h; at 17.2 µM (top of the series). In a few lines:
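Read-out: CCF4 FRET ratio (460 nm/530 nm) after 1 h RT dye loading, used for %activity and AC50 from titration series. Cells: Jurkat NFAT-β-lactamase/M1 line, treated with compound plus 1 uM carbachol for 5 h, 37 °C.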

Assay [3] in a line: Stat Signaling Pathway (AID 446; active = well fitted curve in either direction with a large enough effect, not every such curve was filed as active;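 note: ME-180 cervical cancer cells given 40 pM IL-6 alongside compound; SIE-controlled beta-lactamase reporter measured as 460/530 nm FRET emission ratio; % is set by controls: 0 for no effect and ±100 for the full control effect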). The conditions noted are these: ME-180 (cervical carcinoma) SIE beta-lactamase reporter, IL-6 stimulated, 5 h; at 17.2 µM (top of the series). In a few lines: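 Overnight-plated ME-180 cells bearing a STAT Inducible Element beta-lactamase reporter; 5 h co-exposure to compound and 40 pM IL-6; values normalized to 300 pM IL-6 and 125 nM JAK inhibitor controls.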
The target in assay [4] is Glucocorticoid receptor (Homo sapiens) (UniProt P04150). Briefly: GR-GFP Redistribution (AID 450;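 active = compounds whose dose series gives a full or clear partial fitted curve of increased nuclear translocation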; note: potency is the fitted concentration of half-maximal effect). The conditions noted are these: U2OS GR-GFP nuclear translocation, laser cytometry, 2 h.
For assay [5], the target named is Bile acid receptor (Homo sapiens) (UniProt Q96RI1). The assay can be described thus: qHTS assay for small molecule antagonists of farnesoid X receptor signaling (AID 588526; calls by dose curve; note: % is set by controls: 0 for no effect and ±100 for the full control effect). In a few lines:
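Beta-lactamase reporter antagonist mode: HEK293T FXR-UAS-bla cells, titrated compound, CDCA stimulation, 16 h 37 C, CCF4 dye 2 h RT. Data normalized to CDCA 50 uM and DMSO; Hill-fit IC50.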

Assay [6] concerns the target Glucocorticoid receptor (Homo sapiens) (UniProt P04150). Briefly: qHTS assay for small molecule agonists of glucocorticoid receptor signaling (AID 588532; active = well fitted curve in the direction sought with a large enough effect in the signal ratio, with a control signal flat; the % refers to the signal ratio;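 note: 100% = dexamethasone at 0.1 µM and 0% = DMSO only wells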). The conditions noted are these: HeLa MMTV-bla, beta-lactamase ratio, agonist, 18 h; stronger effect = higher value; percent of dexamethasone control, DMSO zero. In a few lines: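 Using MMTV-bla HeLa cells in medium with 1% stripped FBS and 25 mM HEPES, compounds were titrated and incubated overnight-length (18 h). Beta-lactamase cleavage of CCF4 was quantified by dual-emission fluorescence.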

Assay [7] has as its target Peroxisome proliferator-activated receptor gamma (Homo sapiens) (UniProt P37231). Briefly: qHTS assay for small molecule agonists of peroxisome proliferator-activated receptor gamma signaling (AID 588536; active = well fitted curve in the direction sought with a large enough effect in the signal ratio, with a control signal flat, not every such curve was filed as active; the % refers to the signal ratio;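 note: 0% = DMSO basal wells and 100% = rosiglitazone at 2 µM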). In a few lines:
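Using GeneBLAzer HEK293 cells, response was quantified by CCF4 fluorescence and normalized between basal DMSO (0%) and rosiglitazone 2 uM (100%); curves yielded half-maximal stimulation concentration and efficacy.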

Assay [8] shares this target. Briefly: qHTS assay for small molecule antagonists of peroxisome proliferator-activated receptor gamma signaling (AID 588537; active = well fitted inhibition curve with a large enough effect in the signal ratio, with a control signal flat, not every such curve was filed as active; the % refers to the signal ratio;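 note: reporter cells co-stimulated with 50 nM rosiglitazone agonist during compound treatment; % of control where 0% means no effect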). In a few lines:
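Cell-based beta-lactamase assay; GW9662 served as the antagonist control. Stimulation used rosiglitazone, final 50 nM, 16 h, 37 C.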

The target in assay [9] is Thyroid hormone receptor beta (Homo sapiens) (UniProt P10828). Briefly: qHTS assay for small molecule agonists of thyroid hormone receptor beta signaling (AID 588545; calls by dose curve;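 note: 0% = DMSO only and 100% = 10 nM T3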). Summed up: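 Beta-lactamase reporter activity under TR response element control is measured in HEK 293 cells after 18 hrs compound exposure. Signal is ratiometric CCF4 fluorescence, 460/530 nm.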
The nature of assay [10]: qHTS assay for small molecule antagonists of retinoid X receptor alpha signaling (AID 588546; active = well fitted inhibition curve with a large enough effect in the signal ratio, with a control signal flat, not every such curve was filed as active; the % refers to the signal ratio). The settings on record: HEK293T RXRa-UAS-bla, beta-lactamase ratio, antagonist mode; measured here: W530 green channel, cytotoxicity proxy. In a few lines:
(§1)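 Beta-lactamase reporter inhibition, read as CCF4 fluorescence ratio (ex 405, em 460/530 nm) after 2 h at RT. HEK293T UAS-bla cells, 2500/well, were stimulated with 9-cis-RA at 500 or 100 nM final alongside test compound for 18 h at 37 C.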

Assay [11] concerns the target Retinoic acid receptor RXR-alpha (Homo sapiens) (UniProt P19793). The assay is described as above. The conditions noted are these: HEK293T RXRa-UAS-bla, beta-lactamase ratio, antagonist mode. In a few lines:
as §1

The nature of assay [12]: qHTS assay for small molecule activators of the p53 signaling pathway (AID 651743; active = well fitted activation curve with a large enough effect in the signal ratio, not every such curve was filed as active; the % refers to the signal ratio; note: % of control where 0% means no effect). The conditions noted are these: HCT-116 p53RE-bla, beta-lactamase FRET ratio, 16 h; stronger effect = higher value. In a few lines:
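A beta-lactamase reporter under p53 response element control, stably carried by HCT-116 cells, reported pathway activation. Test compounds were applied for 16 hours at 37 C, and fluorescence was measured 2 hours after adding the B/G FRET substrate.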

Assay [13] can be described thus: qHTS assay for small molecule activators of the nuclear factor-kappa B (NF-kB) signaling pathway (AID 651749; active = well fitted activation curve with a large enough effect in the signal ratio; the % refers to the signal ratio; note: % of control where 0% means no effect). The settings on record: NF-kB-bla ME-180 cells, beta-lactamase FRET ratio, 16 h; stronger effect = higher value. In a few lines: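 FRET-based beta-lactamase detection in ME-180 cells reports NF-kB response-element-driven transcription following overnight (16 hr) compound treatment.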

The nature of assay [14]: qHTS assay for environmental chemicals that activate the Aryl hydrocarbon Receptor (AhR) signaling pathway (AID 651777). Note: % of control where 0% means no effect; nearly all actives have a fitted effect of over 15% in size. The settings on record: 1A2-DRE human hepatoma cells, luciferase, 24 h; stronger effect = higher value. In a few lines:
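1A2-DRE human hepatoma reporter line; 1,200 cells/well; cmpd or DMSO 24 h, 37 C/5% CO2; One-Glo 30 min RT; luciferase lum.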

For assay [15], the target named is Peroxisome proliferator-activated receptor alpha (Homo sapiens) (UniProt Q07869). Briefly: qHTS assay for small molecule agonists of the peroxisome proliferator-activated receptor alpha (PPARalpha) signaling pathway (AID 651778). Note: % of control where 0% means no effect. The settings on record: PathHunter PPARalpha complementation, chemiluminescence, 6 h; stronger effect = higher value. Summed up:
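Chemiluminescence from complemented enzyme reported PPARalpha activation in cells after 6 hr of compound treatment at 37 C. The detection reagent was incubated for 60 min at room temperature, and compounds were scored as agonists.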

A short description of assay [16]: qHTS assay for small molecule agonists of the antioxidant response element (ARE) signaling pathway measured by Nrf2-dependant transcriptional activity (AID 720636; active = well fitted curve in the direction sought with a large enough effect in the repeat runs; an effect the other way counts as inactive or inconclusive;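 note: HepG2 cells with an ARE-driven luciferase reporter; % of control where 0% means no effect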). In a few lines:
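Cells: ARE-luc HepG2 with Nrf2-responsive luciferase. Medium contained 1% dialyzed FBS. Compound exposure lasted 16 hr at 37 C and 5% CO2, followed by ONE-Glo luciferase detection.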

Assay [17] is described as follows: qHTS assay for small molecule agonists of the antioxidant response element (ARE) signaling pathway measured by Nrf2-dependant transcriptional activity - cell viability counter screen (AID 720653; active = well fitted curve in the direction sought with a large enough effect in the repeat runs; an effect the other way counts as inactive or inconclusive; note: % is set by controls: 0 for no effect and ±100 for the full control effect). The conditions noted are these: ARE-bla HepG2 viability, CellTiter-Glo ATP luminescence, 16 h; max response: stronger effect = lower value. Summed up: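 Cytotoxicity counter screen: intracellular ATP quantified by CellTiter-Glo luminescence in the same ARE-bla HepG2 plates, after 16 h compound exposure and a 2 h beta-lactamase substrate step.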

Assay [18] can be described thus: qHTS assay for cell viability of HEK293 cells (AID 743288). Note: % is set by controls: 0 for no effect and ±100 for the full control effect; nearly all actives have a fitted effect of over 50% in size. The settings on record: ATP luminescence (CellTiter-Glo), 18 h; max response: stronger effect = lower value. In a few lines: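 Viable-cell counts were inferred from luciferase-based ATP content in HEK293 cells seeded at 2,000/well, pre-incubated ≥5 h, then dosed with DMSO-solubilised compounds for 18 h at 37 C.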

Assay [19] in a line: qHTS assay for cell viability of the p53RE-bla HCT-116 cell line (AID 743292). Note: % is set by controls: 0 for no effect and ±100 for the full control effect; nearly all actives have a fitted effect of over 55% in size. Summed up: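 HCT-116 p53RE-bla cells seeded 4,000/well; 5 h at 37 C; compound (DMSO) added; 16 h at 37 C; CellTiter-Glo added, 30 min RT; luminescence read.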
Assay [20] has as its system Zika virus NS2B-NS3 protease. The assay can be described thus: Primary screen GU AMC qHTS for Zika virus inhibitors (AID 1347154).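 Note: 0% = no-inhibitor control and -100% = no-enzyme control; nearly all actives have a fitted effect of over 70% in size.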 In a few lines: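 Fluorogenic AMC-substrate cleavage by noncovalent NS2B-NS3 protease complex (25 nM, pH 8.0 Tris buffer with Tween 20) followed for 15 minutes at room temperature (~20% conversion). Percent inhibition from ex340/em450 signal change, fitted by 4-parameter Hill equation.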

This is an account of results in PubChem BioAssay (NCATS).

“And” between values parts separate entries of the source, which are not always exact repeats. Identical values can stand only once. Records with an inconclusive call do not appear. The source made the active and inactive calls. Unless noted, calls come from the whole dose curve; as a rule, active = well fitted curve in the direction sought with a large enough effect; inconclusive = small, poorly fitted or top-dose-only effect, or another doubt; inactive = no such curve, though single readings can be large; an effect the other way counts as inactive or inconclusive.

Glucocorticoid receptor (Homo sapiens), sequence (P04150 whole entry, looked up): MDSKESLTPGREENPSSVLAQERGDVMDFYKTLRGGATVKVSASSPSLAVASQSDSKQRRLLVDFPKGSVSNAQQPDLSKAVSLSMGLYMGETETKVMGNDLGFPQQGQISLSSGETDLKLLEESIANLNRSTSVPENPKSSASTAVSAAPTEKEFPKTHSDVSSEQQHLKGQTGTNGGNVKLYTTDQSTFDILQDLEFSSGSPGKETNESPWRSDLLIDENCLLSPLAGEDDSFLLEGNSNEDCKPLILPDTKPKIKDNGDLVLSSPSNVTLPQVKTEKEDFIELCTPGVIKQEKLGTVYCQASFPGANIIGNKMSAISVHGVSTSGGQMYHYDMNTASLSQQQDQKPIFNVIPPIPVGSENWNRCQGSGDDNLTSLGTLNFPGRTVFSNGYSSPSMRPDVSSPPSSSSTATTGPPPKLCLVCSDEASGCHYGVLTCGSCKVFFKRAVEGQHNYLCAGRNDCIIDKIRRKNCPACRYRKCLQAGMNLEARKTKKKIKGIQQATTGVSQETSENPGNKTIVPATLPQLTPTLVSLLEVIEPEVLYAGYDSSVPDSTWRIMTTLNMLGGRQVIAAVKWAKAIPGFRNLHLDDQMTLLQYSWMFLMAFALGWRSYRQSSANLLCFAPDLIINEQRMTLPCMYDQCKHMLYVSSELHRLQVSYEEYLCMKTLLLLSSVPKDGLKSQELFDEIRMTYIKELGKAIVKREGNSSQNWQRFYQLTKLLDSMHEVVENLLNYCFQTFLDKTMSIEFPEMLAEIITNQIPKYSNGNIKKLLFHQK
Peroxisome proliferator-activated receptor gamma (Homo sapiens), sequence (P37231 whole entry, looked up): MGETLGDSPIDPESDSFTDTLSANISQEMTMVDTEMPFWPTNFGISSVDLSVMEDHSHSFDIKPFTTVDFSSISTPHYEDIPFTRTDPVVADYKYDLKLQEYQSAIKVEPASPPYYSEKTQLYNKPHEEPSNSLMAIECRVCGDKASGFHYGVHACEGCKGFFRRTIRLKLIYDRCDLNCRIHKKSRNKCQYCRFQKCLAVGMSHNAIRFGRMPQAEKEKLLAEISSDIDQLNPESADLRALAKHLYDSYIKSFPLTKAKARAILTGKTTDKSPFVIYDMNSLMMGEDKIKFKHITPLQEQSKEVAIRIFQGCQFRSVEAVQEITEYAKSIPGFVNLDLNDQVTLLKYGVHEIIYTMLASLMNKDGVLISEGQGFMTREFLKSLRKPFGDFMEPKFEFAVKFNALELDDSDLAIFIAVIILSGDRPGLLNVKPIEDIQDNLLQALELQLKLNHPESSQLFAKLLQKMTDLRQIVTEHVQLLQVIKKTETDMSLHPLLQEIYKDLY
Thyroid hormone receptor beta (Homo sapiens), sequence (P10828 whole entry, looked up): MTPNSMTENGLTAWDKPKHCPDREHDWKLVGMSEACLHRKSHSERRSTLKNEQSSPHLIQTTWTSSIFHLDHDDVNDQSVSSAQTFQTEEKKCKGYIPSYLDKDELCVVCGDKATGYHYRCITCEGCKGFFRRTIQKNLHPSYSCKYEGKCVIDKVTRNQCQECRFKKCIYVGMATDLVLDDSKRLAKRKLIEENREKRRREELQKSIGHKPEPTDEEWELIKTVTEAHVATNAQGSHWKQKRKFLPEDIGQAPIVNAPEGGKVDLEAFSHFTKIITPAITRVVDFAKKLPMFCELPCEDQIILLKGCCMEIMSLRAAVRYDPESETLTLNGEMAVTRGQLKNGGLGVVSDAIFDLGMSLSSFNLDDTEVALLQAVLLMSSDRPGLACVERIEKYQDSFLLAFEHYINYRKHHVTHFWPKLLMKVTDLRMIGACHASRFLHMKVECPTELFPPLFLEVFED
Peroxisome proliferator-activated receptor alpha (Homo sapiens), sequence (Q07869 whole entry, looked up): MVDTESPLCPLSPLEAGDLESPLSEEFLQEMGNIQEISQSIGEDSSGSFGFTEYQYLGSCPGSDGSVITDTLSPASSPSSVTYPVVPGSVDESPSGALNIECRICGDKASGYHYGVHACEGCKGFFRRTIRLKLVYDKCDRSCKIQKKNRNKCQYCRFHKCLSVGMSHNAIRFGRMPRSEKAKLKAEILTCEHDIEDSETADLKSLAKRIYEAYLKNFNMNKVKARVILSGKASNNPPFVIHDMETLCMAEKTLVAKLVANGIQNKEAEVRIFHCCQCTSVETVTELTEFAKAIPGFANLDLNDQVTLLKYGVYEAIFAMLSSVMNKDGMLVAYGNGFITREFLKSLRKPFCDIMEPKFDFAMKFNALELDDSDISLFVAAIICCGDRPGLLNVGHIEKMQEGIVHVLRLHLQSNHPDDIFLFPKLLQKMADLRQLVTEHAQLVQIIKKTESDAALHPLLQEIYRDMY
Bile acid receptor (Homo sapiens), sequence (Q96RI1 whole entry, looked up): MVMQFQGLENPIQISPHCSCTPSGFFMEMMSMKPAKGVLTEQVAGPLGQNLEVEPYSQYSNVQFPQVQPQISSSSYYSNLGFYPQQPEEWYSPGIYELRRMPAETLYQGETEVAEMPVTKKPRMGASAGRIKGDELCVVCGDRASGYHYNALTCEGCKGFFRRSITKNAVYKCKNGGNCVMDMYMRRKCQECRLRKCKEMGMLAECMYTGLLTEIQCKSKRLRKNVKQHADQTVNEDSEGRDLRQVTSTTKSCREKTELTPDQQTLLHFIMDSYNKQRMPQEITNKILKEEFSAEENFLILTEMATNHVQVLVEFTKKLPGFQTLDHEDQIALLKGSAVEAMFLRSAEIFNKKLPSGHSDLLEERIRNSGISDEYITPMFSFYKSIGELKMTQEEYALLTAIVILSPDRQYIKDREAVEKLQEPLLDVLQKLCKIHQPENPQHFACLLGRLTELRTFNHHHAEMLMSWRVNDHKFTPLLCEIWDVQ
Retinoic acid receptor RXR-alpha (Homo sapiens), sequence (P19793 whole entry, looked up): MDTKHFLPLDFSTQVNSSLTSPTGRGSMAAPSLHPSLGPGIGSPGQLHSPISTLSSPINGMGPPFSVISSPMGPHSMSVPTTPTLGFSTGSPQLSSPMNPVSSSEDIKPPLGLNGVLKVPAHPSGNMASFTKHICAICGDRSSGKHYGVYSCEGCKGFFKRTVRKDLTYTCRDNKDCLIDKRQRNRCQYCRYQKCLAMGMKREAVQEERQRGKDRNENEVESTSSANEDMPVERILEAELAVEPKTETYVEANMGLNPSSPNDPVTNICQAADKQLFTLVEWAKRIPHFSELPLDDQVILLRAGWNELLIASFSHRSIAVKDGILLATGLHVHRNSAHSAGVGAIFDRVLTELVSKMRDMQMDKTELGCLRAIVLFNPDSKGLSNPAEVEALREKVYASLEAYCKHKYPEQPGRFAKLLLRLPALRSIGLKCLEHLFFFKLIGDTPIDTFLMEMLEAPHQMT

Take `CC(=O)[C@H]1[C@H](C#N)C[C@H]2[C@@H]3CC=C4C[C@@H](O)CC[C@]4(C)[C@H]3CC[C@@]21C`: the activity change, negative = inhibition was 5.31% (inactive) in assay [1] and 9.39% (inactive) in [2]. Also, in [3], the activity, negative = inhibition was 2.76% (inactive). Besides, in assay [4], the Potency is > 20.6 µM (inactive). Moreover, the compound was classed as inactive in assay [5], in [7], in assay [8], in assay [9] and in [16]. The activation in [6] is -8.47% (inactive) and 3.7% (inactive); in [12] it was 0.753% (inactive) and -1.56% (inactive); in [13] it was -1.18% (inactive) and -2.42% (inactive); in assay [14], -1.23% (inactive) and 0.356% (inactive). The max response in assay [10] was 9.02%; in assay [11], -3.98% (inactive); in assay [15], -0.257% (inactive) and 0.0087% (inactive); in assay [17] it was -9.55% (inactive) and -3.25% (inactive); in assay [18], -20.6% (inactive) and -13.5% (inactive). The Potency entry in [19] and in [20] was “inactive” each time.
